By residual activity is commonly meant the signal under treatment as a percentage of the control signal.

For assay [1], the target named is T1, Ephrin type-A receptor 3 (Homo sapiens) (UniProt P29320).
T1 sequence (whole entry): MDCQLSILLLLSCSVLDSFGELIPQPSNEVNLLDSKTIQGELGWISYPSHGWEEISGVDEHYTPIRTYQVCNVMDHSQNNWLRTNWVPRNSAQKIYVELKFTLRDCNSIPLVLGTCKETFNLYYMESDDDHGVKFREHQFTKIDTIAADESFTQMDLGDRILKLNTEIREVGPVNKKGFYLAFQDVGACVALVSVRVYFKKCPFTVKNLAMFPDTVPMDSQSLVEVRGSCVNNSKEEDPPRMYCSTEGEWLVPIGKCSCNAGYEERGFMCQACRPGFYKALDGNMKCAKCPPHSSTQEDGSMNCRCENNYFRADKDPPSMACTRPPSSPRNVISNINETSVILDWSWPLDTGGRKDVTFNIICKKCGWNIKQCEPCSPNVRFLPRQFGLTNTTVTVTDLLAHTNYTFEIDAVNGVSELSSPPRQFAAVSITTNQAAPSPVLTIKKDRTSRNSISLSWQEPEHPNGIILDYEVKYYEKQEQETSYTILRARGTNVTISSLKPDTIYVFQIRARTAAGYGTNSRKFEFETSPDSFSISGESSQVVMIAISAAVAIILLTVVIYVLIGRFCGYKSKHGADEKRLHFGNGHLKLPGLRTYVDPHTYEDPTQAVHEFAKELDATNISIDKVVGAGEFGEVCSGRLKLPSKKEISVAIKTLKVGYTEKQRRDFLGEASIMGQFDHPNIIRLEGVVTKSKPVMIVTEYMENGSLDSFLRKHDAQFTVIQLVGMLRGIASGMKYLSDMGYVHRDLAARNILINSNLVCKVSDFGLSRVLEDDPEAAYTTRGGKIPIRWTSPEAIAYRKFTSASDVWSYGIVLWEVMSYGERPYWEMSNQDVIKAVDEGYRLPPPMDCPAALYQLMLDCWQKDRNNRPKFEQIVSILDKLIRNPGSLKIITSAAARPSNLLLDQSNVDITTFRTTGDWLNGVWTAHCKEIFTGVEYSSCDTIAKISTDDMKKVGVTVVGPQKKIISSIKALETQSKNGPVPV
The conditions noted are these: at 10 µM.

In assay [2] the target is Ephrin type-A receptor 4 (Homo sapiens) (UniProt P54764). The conditions noted are these: at 1 µM.
Chain of Ephrin type-A receptor 4 (Homo sapiens) (P54764 whole entry): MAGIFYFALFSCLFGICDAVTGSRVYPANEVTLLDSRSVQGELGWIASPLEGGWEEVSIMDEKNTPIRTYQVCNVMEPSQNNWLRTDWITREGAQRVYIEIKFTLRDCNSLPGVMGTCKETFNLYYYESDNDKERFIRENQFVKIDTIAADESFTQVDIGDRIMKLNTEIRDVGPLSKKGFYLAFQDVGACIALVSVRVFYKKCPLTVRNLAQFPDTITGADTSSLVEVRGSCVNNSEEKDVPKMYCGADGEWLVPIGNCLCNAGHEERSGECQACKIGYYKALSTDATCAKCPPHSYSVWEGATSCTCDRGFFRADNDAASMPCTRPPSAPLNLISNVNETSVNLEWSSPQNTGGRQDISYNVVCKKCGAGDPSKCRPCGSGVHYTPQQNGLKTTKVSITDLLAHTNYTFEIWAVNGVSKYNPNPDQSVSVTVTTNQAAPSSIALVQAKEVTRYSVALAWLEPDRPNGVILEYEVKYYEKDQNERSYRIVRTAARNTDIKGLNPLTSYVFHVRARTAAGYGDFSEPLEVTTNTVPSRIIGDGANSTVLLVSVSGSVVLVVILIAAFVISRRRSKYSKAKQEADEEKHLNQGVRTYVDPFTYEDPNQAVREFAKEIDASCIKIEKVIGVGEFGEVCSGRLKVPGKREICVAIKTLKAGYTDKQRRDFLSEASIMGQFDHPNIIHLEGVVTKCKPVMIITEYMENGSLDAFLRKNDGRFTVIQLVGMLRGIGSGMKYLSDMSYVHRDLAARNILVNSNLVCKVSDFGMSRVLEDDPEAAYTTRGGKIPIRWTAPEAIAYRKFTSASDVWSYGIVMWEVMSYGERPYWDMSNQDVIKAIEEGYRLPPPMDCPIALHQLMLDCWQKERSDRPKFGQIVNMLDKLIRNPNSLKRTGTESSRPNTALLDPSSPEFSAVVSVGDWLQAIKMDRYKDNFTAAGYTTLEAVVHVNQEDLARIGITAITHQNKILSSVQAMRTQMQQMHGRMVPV
Assay [3] shares this target. The conditions noted are these: at 10 µM.
Assay [4] concerns the target Ephrin type-A receptor 5 (Homo sapiens) (UniProt P54756). The conditions noted are these: at 1 µM.
Assay [5] has the same target. The conditions noted are these: at 10 µM.
Assay [6] deals with Ephrin type-A receptor 7 (Homo sapiens) (UniProt Q15375). The conditions noted are these: at 1 µM.
Chain of Ephrin type-A receptor 7 (Homo sapiens) (Q15375 28-998 limits assumed): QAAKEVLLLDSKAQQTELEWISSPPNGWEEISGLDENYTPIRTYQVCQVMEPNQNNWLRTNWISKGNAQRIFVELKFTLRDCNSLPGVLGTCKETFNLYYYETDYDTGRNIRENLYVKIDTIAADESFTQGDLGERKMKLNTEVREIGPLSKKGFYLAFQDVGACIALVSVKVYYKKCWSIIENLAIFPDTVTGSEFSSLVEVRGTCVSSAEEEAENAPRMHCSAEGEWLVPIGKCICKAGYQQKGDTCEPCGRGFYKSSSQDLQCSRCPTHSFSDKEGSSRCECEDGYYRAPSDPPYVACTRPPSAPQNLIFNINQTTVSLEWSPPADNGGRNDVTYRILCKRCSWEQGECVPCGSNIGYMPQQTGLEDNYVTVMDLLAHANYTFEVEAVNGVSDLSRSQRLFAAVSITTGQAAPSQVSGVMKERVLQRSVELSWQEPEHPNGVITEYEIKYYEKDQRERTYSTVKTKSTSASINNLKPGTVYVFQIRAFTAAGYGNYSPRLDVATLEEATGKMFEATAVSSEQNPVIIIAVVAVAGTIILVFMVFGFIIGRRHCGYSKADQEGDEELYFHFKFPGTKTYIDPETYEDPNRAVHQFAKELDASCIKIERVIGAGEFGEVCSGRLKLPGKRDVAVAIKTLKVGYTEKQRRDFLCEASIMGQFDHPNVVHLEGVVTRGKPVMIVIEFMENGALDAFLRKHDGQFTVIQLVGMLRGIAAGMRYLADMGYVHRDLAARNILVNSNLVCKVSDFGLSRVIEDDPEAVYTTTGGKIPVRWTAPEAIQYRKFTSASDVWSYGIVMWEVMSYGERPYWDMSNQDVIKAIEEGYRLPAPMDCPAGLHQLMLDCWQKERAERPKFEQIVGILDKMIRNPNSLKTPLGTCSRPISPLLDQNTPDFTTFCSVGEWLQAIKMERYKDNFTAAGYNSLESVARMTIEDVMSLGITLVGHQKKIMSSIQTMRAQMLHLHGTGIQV
Assay [7] has the same target. The conditions noted are these: at 10 µM.
The target in assay [8] is T2, Ephrin type-A receptor 8 (Homo sapiens) (UniProt P29322).
T2 sequence (whole entry): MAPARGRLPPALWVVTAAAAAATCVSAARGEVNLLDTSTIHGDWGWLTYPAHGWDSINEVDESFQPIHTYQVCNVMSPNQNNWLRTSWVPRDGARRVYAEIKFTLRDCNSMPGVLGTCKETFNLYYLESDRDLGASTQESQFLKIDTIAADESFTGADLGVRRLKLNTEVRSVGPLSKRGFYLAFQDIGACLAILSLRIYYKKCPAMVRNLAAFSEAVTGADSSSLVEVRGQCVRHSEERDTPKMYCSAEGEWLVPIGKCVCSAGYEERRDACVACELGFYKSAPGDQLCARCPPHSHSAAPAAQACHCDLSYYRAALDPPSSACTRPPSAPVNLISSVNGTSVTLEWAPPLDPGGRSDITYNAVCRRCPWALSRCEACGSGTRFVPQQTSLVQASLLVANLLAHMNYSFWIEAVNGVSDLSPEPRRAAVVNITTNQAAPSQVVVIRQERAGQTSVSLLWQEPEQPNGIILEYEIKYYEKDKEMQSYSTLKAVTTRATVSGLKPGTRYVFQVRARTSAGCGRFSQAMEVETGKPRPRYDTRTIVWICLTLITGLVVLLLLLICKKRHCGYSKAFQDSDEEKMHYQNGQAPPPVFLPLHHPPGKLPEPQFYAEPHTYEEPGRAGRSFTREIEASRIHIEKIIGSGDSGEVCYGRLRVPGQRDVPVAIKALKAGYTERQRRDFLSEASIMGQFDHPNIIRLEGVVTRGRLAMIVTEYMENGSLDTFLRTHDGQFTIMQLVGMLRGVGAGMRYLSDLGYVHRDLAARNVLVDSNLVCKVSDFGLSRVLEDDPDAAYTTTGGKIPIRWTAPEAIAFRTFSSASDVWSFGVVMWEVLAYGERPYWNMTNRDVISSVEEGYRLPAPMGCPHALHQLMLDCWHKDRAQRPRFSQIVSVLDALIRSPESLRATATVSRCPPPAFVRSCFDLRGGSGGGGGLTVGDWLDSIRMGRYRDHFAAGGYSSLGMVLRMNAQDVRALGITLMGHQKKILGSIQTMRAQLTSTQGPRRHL
The conditions noted are these: at 1 µM.

For assay [9], the target named is T2, Ephrin type-A receptor 8 (Homo sapiens). The conditions noted are these: at 10 µM.
Assay [10] addresses T3, Ephrin type-B receptor 1 (Homo sapiens) (UniProt P54762).
T3 sequence (whole entry): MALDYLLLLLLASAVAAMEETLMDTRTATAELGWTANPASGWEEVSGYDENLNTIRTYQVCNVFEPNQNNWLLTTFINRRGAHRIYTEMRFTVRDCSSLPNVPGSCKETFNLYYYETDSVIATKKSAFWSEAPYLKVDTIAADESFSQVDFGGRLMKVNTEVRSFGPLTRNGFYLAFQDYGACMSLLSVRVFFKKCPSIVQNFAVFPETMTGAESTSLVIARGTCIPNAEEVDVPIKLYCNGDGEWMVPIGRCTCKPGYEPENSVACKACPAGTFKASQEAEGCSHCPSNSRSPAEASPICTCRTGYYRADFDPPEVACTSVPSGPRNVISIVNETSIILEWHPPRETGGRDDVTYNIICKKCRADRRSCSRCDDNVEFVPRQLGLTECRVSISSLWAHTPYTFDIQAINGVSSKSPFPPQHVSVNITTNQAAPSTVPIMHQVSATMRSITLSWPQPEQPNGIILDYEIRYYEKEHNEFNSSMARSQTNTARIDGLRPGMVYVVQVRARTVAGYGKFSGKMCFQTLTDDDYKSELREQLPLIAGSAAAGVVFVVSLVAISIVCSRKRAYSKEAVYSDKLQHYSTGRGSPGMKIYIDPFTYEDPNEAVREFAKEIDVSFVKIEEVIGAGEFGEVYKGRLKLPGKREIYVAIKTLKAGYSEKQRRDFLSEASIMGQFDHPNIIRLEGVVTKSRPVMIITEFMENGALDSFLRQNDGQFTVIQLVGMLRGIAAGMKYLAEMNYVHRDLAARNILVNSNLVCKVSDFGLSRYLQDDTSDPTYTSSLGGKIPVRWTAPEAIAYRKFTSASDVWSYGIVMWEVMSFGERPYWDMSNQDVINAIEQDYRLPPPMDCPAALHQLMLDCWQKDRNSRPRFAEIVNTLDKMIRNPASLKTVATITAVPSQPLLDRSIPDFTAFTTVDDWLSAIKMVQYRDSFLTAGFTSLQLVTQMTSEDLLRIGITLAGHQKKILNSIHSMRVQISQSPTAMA
The conditions noted are these: at 1 µM.

Chain of Ephrin type-A receptor 5 (Homo sapiens) (P54756 whole entry): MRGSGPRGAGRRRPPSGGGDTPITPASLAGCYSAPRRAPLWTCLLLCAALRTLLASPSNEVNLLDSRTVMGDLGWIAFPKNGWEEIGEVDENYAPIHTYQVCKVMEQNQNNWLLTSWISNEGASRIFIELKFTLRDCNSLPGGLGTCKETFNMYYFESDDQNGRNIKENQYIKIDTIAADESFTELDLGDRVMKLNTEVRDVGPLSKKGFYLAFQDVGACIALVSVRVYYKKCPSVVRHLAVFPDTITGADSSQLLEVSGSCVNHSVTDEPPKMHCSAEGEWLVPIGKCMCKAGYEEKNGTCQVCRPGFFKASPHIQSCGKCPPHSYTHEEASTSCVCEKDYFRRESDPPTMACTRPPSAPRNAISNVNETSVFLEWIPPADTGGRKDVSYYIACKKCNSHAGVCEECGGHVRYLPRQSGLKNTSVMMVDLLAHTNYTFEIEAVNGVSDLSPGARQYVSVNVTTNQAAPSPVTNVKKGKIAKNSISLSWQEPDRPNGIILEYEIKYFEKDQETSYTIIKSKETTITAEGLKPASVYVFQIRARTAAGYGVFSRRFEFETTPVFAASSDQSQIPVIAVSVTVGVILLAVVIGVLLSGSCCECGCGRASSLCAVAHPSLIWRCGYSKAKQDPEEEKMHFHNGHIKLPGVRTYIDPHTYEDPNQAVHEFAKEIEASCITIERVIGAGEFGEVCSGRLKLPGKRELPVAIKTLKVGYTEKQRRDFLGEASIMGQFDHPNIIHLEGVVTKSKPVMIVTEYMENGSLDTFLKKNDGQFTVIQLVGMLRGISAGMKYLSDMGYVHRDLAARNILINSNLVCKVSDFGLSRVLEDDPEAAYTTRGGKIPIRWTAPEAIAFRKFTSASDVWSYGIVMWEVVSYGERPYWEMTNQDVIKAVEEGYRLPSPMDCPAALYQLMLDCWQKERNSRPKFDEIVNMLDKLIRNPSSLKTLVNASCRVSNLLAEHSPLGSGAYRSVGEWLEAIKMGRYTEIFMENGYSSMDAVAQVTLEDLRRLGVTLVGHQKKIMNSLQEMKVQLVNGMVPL

For the compound `O=C1Nc2ccc3ncsc3c2/C1=C/c1c[nH]cn1`, the residual activity in [1] stood at 28%; in [2], 102%; in assay [3], 68%; in [4] it was 89%; in assay [5], 42%; in assay [6], 77%. The residual activity was 17% in assay [7], 95% in assay [8], 72% in assay [9] and 60% in assay [10].

The values are drawn from ChEMBL document CHEMBL2218924, “A broad activity screen in support of a chemogenomic map for kinase signalling research and drug discovery” (Biochem J, 2013).
